Screening data (PubChem BioAssay)
Compounds with a hit are over-represented: about 21% of the library has one in this group of screens.
ClpP mod – qHTS Assay for Activators of ClpP; Potency, µM (top dose mostly 57.5 µM); AID 651965, 2013; ATP-dependent Clp protease proteolytic subunit (Bacillus subtilis (strain 168)), P80244; purified B. subtilis ClpP, FRET peptide cleavage, 20 min; 1.9% of 340,000 active; active = well fitted falling curve with a large enough effect; inconclusive = small, poorly fitted or top-dose-only effect; inactive = no such curve, though single readings can be large or run the other way; note: the source files actives as falling curves though it sought activators and does not explain the sign; nearly all actives have a fitted effect of over 65% in size
Target sequence (P80244 whole entry, looked up): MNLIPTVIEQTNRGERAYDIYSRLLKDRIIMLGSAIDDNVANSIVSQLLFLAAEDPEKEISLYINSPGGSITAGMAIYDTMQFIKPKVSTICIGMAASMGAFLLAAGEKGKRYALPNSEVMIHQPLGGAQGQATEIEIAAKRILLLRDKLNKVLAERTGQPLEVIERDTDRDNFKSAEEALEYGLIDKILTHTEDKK
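ClpP 10 microg/mL final, pH 8 Tris/KCl buffer with BSA, glycerol, Tween-20; compound pinned in; FRET-FV substrate; RT 20 min; Ex320/Em430; ΔFRET vs ADEP 5.8 microM, DMSO, no enzyme.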
IL-1B inflam inh – inflammasome signaling inhibition, IL-1 beta readout; AID 743279; THP-1 LPS/ATP IL-1B secretion, AlphaLISA, 16 h; stronger effect = lower value; 4.7% of 360,000 active; activity change, % at 57.5 µM; in the data active = activity change below about -50%; inconclusive = mostly about -30% to -49%
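Secreted IL-1B measured by AlphaLISA bead assay after 16 h compound exposure of THP-1 cells; compounds (final up to 57.5 uM) added 1 h before LPS (250 ng/mL) and ATP (1.25 mM) stimulation; lower signal means less secretion.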
TDP1 cell noCPT – qHTS for Inhibitors of human tyrosyl-DNA phosphodiesterase 1 (TDP1): qHTS in cells in absence of CPT; DT40 Tdp1-/- hTDP1 cells, no CPT, ATP luminescence, 48 h; Potency, µM (top dose mostly 46.2 µM), actives largely listed as inhibitors; 15% of 420,000 active; note: nearly all actives have a fitted effect of over 55% in size
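No-CPT arm: Tdp1-/-;hTDP1 DT40 cells (400/well) plus compounds, incubated ≥48 hr at 37 °C. Readout CellTiter-Glo luminescence.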
DRD3 agonist – activates the human D3 dopamine receptor. P35462. D3R DiscoveRx beta-arrestin cells, luminescence, 90 min. max activation, %. 0.58% of 410,000 active. AID 652048; in the data active = max activation above about 30%
Target sequence (P35462 whole entry, looked up): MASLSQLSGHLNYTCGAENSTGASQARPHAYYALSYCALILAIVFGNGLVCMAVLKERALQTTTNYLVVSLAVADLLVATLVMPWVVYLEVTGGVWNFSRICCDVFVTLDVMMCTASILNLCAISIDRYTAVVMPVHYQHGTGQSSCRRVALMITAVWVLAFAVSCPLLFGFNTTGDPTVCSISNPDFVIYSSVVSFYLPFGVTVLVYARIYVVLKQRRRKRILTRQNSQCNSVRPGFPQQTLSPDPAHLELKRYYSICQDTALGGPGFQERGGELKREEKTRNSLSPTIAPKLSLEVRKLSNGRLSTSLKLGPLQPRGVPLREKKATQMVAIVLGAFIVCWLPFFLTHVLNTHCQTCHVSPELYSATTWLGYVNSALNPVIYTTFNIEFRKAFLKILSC
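Agonist mode: compounds and dopamine controls were applied to plated cells for 90 min at 37 degrees C after an overnight attachment at 1500 cells/well. Luminescent read-out followed 30 - 60 minutes at room temperature with DiscoveRx detection reagent.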
DRD3 antagonist – D3 dopamine receptor (human) antagonism. D3R cells, DiscoveRx beta-arrestin luminescence, antagonist mode; stronger effect = lower value. max response, negative = inhibition, %. 2.5% of 360,000 active. AID 652054; in the data active = max response below about -50%; inconclusive = no clear call, values can overlap the other calls
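Cells expressing the human receptor were seeded at 1500 cells/well, incubated overnight at 37 degrees C in 5% CO2, then exposed to library compounds with dopamine controls for 90 minutes at 37 degrees C before luminescent detection.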
DT40 TDP1 CPT – growth inhibition of DT40 Tdp1-/-;hTDP1 cells with camptothecin (screen for TDP1 inhibitors); 12% of 420,000 active; Potency, µM (titrated, usually from 46.2 µM), usual class: inhibitors; chicken DT40 Tdp1-/-;hTDP1 cells + 20 nM CPT, ATP luminescence, 48 h; AID 686979; note: nearly all actives have a fitted effect of over 55% in size
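Chicken DT40 Tdp1-/- cells complemented with human TDP1, 400 cells/well, exposed to compounds plus 20 nM camptothecin for at least 48 h at 37 C; viability read as ATP content by CellTiter-Glo luminescence.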
A number is an active result; i = inactive; ? = inconclusive; nt = no result shown; [ ] = another dose, or the depositor's remark. Unless noted, calls come from the whole dose curve; as a rule, active = well fitted inhibition curve with a large enough effect; inconclusive = small, poorly fitted or top-dose-only effect; inactive = flat fitted curve, though single readings scatter.

SMILES	ClpP mod	IL-1B inflam inh	TDP1 cell noCPT	DRD3 agonist	DRD3 antagonist	DT40 TDP1 CPT
CCOC(=O)[C@]12CCCC=C1N(Cc1ccccc1)C(=O)[C@H](CC(=O)N1CCC(c3ccccc3)CC1)C2	i	i	?	i	i	16µM
CCCCC(=O)NC(c1cccs1)c1cc(Cl)c2cccnc2c1O (configuration not stated)	i	i	2.6µM	i	i	3.7µM
CC1CCCN(C(=S)SCC(=O)c2cc(Br)cc(Br)c2O)C1 (configuration not stated)	nt	i	2.9µM	i	i	4.1µM
CCOC(=O)c1nnc2c(-c3ccc(Cl)cc3)c(C)nn2c1N	i	nt	i	i	nt	i
CC(=O)c1ccc(C(=O)N2CCc3c(cnc(C)c3CNC(=O)c3ccc4c(c3)OCO4)C2)s1	nt	nt	i	nt	nt	i[9.04 µM]
Cc1ccccc1C(=O)NC1CCCCCCC1	i	i	i	i	i	i
O=C(Nc1cc(-c2ccccc2)nn1-c1ccccc1)c1ccccc1F	i	i	?	i	i	?
CCOC(=O)[C@@H]1[C@H]2COc3ccccc3[C@H]2N2C(=O)N(c3cccc(C)c3)C(=O)[C@]12C	i	i	i	i	i	i
Cc1cccc(N(CC(=O)Nc2ccccc2-c2ccccc2)S(=O)(=O)c2ccccc2)c1C	i	i	23.1µM	i	i	?
O=C(O)c1ccc(Cl)c(NC(=O)C2CCN(S(=O)(=O)c3cccs3)CC2)c1	i	i	i	i	?	i
Cc1cccc(N2CCN(C(=O)c3cccc(N4C(=O)C5C6C=CC(C6)C5C4=O)c3)CC2C)c1 (configuration not stated)	i	i	21µM	i	i	13µM
CCc1ccc2oc(C(=O)N3CCN(c4ccc(OC)cc4)CC3)cc(=O)c2c1	i	-84	?	i	i	i
COCC(C)NC(=O)CSc1nc2ccccc2c(=O)n1CCc1ccc(S(N)(=O)=O)cc1 (configuration not stated)	i	i	?	i	i	i
CCN(CC)CCn1c2ccc(F)cc2c2nc(C)sc21	i	?	i	i	i	i
CCCC(C)(C)C(=O)N1CCC1(C)C(=O)NS(=O)(=O)c1ccc(Cl)cc1 (configuration not stated)	i	i	i	i	i	i
Cc1ccc(NC(NC(=O)c2cccs2)C(Cl)(Cl)Cl)cc1C (configuration not stated)	i	?	18.4µM	i	?	?
COc1cccc(Nc2nc(-c3ccc(O)cc3)cs2)c1	i	i	i	i	i	?
COc1cc2c(cc1OC)C1CCC3=C([C@H](C)OC3=O)N1CC2 (some centres not stated)	nt	nt	i[9.04 µM]	nt	nt	i[9.04 µM]
COc1ccc(OC)c(N/C(=N/c2nc(C)cc(C)n2)NC(C)=O)c1	i	i	7.3µM	i	i	?
O=C(C1=C[C@H](C2CCCCC2)C[C@H](OCCCCO)O1)N1CCN(Cc2ccccc2)CC1	i	i	?	i	i	21µM
CCN(CC(=O)N1CCOCC1)S(=O)(=O)c1ccc(Cl)cc1	i	i	i	i	i	i
CCOC(=O)c1c(CN(C)C)oc2cc(CN(C)C)c(O)c(CSc3ccccc3)c12	i	-50	i	i	-59	i
COc1ccc(Cl)cc1NC(=O)C/C(C)=N/NC(=O)COc1ccc(C)cc1	nt	i	i	i	i	i
CC1(C)CC(=O)C2=C(C1)c1c(ccc3ccccc13)NC2c1ccc(C(=O)O)cc1 (configuration not stated)	nt	i	i	i	i	i
O=C(Cn1cc(S(=O)(=O)c2ccccc2)c(=O)c2cc3c(cc21)OCO3)Nc1ccccc1	i	nt	i	i	nt	i
SMILES	ClpP mod	IL-1B inflam inh	TDP1 cell noCPT	DRD3 agonist	DRD3 antagonist	DT40 TDP1 CPT
CNC(=O)CCc1nc(-c2ccc(C(C)(C)C)cc2)no1	?	i	13µM	i	i	?
CCCCCCCNC(=O)C1(CC2CC(c3ccc(Cl)cc3)=NO2)CCN(C(=O)Cc2ccc(F)cc2)CC1 (configuration not stated)	i	i	?	i	i	?
CCCCn1c(C(C)NC(=O)CC)nc2ccccc21 (configuration not stated)	i	i	12µM	i	i	23µM
C=C1c2cc(OC)ccc2NC(=O)N1CC	3.2µM	i	i	i	i	i
Cc1cccc(-c2cc(NC(=O)COc3ccccc3F)n(-c3ccccc3)n2)c1	i	nt	?	i	nt	?
CC1(O)CC(c2ccc(Cl)cc2)=NN1C(=O)c1ccc([N+](=O)[O-])cc1 (configuration not stated)	nt	-88	18µM	i	i	21µM
OC(CN1c2ccccc2Sc2ccccc21)Cn1nnc2ccccc21 (configuration not stated)	i	?	21µM	i	i	?
N#Cc1nc(-c2cccs2)oc1N1CCN(c2ccccc2)CC1	28µM	i	i	i	i	i
O=C(O)CSc1cccc[n+]1[O-]	i	i	?	i	i	i
Cc1ccccc1-c1nc(CS(=O)(=O)CC(=O)NCc2cccc(Cl)c2)c(C)o1	i	nt	?	i	nt	16.4µM
Cc1nn2c(=O)cc(COC(=O)c3ccco3)nc2s1	i	nt	i	i	nt	i
COc1cc(C(=S)N2CCOCC2)ccc1OS(=O)(=O)c1ccc(NC(C)=O)cc1	nt	i	9.2µM	i	i	18µM
Nc1nnnn1/N=C/c1ccc(N2CCCCC2)c([N+](=O)[O-])c1	i	i	13µM	i	-53.9	20.6µM
C[C@H](NC(N)=O)C(=O)Nc1ccc(N2CCOCC2)c(S(=O)(=O)Nc2ccc(Cl)cc2)c1	i	i	?	i	i	21µM
Cc1cc(C)cc(Nc2ncnc3nc[nH]c23)c1	nt	i	i	i	i	?
COc1ccccc1C(=O)NCCSc1c(C)[nH]c2ccccc12	i	nt	23.1µM	i	nt	16.4µM
CN(C)/C=C\C(=C/C(=O)C(F)(F)F)Nc1ccccc1Oc1ccccc1	nt	-98	18µM	i	?	?
N#Cc1nc(-c2cccc3ccccc23)oc1N1CCCCC1	?	i	i	i	i	i
Cc1sc2ncnc(SCC(=O)NCC3CCCO3)c2c1C (configuration not stated)	i	i	5.2µM	i	i	0.26µM
CN(C)CCN(C(=O)c1ccc(S(=O)(=O)N2CCc3ccccc32)cc1)c1nc2ccc(F)cc2s1	i	i	i	i	i	?
CC1=C(c2ccc(C)c(C)c2)S(=O)(=O)N=C1N1CCC(C(=O)Nc2ccc(Cl)cc2)CC1	i	nt	15µM	i	nt	16µM
Cc1ccc2oc(-c3cccc(NC(=O)Cc4cccs4)c3)nc2c1	?	i	i	i	?	i
C/C(=N\NC(N)=O)c1ccccc1Cl	nt	i	i	i	i	i
COc1ccc2c(c1)c(=O)c(S(=O)(=O)c1ccc(Cl)cc1)cn2C	i	nt	?	i	nt	i
Cc1ccc(N2CCN(C(=O)c3c4c(nc5ccccc35)C(=O)N(C3CCCCC3)C4)CC2)c(C)c1	i	nt	10µM	i	nt	9.2µM
CC(C)COc1ccc(C(=O)Nc2nnc(S(=O)(=O)N(C)Cc3ccco3)s2)cc1	i	nt	?	i	nt	?
